Source: ChEMBL document CHEMBL1201862, “PubChem BioAssay data set” (2004)
Hit rate of the full screen: of about 420,000 compounds, about 50,000 (12%) were called active. Inconclusive results (about 26%) are left out. The calls are words filed in the database; no cut-off is given here. This excerpt belongs to a sample that is enriched for actives.

Each compound was assayed against Tyrosyl-DNA phosphodiesterase 1 (Homo sapiens) (UniProt Q9NUW8) (assay: qHTS for Inhibitors of human tyrosyl-DNA phosphodiesterase 1 (TDP1): qHTS in cells in presence of CPT.).
Assay type: functional

Chain of Tyrosyl-DNA phosphodiesterase 1 (Homo sapiens) (Q9NUW8 whole entry): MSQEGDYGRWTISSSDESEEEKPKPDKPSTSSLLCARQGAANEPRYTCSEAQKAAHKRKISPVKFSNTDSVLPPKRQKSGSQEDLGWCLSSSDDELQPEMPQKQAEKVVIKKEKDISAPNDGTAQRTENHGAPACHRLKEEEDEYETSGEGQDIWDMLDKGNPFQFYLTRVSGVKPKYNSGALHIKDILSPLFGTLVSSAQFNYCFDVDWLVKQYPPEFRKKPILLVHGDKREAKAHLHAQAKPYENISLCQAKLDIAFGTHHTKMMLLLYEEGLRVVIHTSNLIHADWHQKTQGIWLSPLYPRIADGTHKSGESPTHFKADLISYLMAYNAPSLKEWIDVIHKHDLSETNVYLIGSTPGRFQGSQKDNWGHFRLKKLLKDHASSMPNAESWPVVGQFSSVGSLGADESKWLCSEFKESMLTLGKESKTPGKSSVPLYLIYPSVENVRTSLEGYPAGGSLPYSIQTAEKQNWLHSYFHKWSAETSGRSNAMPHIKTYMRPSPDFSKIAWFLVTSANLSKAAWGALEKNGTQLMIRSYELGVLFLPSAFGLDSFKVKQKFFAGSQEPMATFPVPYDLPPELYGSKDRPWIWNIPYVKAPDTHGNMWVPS

Potency, active:
COc1ccccc1/C=C/C(=O)c1cccs1 9.44 µM
COc1ccc(OC)c(/C=C/c2cccc3c2N(CCCCI)C=S3/C=C/c2cc(OC)ccc2OC)c1 (stereo not given) 6.31 µM
Cc1cccc2c1N(CCCCI)C=S2C (stereo not given) 3.98 µM
ICCCCN1C=S(CI)c2ccccc21 (stereo not given) 10 µM
CC(C)C(C)c1cccc2c1NC=S2C(C)C(C)C (stereo not given) 5.62 µM
